Source: PubChem
Lassa entry inh = qHTS for Inhibitors of binding or entry into cells for Lassa Virus. Lassa virus pseudotype entry inhibition, cell reporter. Potency, µM (series often up to 37.9 µM), inactives show at the top dose activity change, negative = inhibition, usual class: inhibitors. actives 1.2% (n = 300,000); calls by dose curve; tested in HEK293 cells; further: nearly all actives have a fitted effect of over 50% in size
MARV entry inh = qHTS for inhibitors of binding or entry into cells for Marburg Virus | actives 1.8% (n = 300,000) | Marburg virus pseudotyped entry inhibition, cell reporter | Potency, µM (doses to about 37.8 µM), for inactives: at the highest dose activity change, negative = inhibition, actives largely listed as inhibitors; calls by dose curve; tested in HEK293 cells
VACV mCherry inh = qHTS for Stage-Specific Inhibitors of Vaccinia Orthopoxvirus: mCherry Reporter Primary qHTS; Vaccinia virus mCherry reporter infection, fluorescence; Potency, µM (top dose mostly 36.5 µM), for the others: top-dose activity change, negative = inhibition, most hits filed as inhibitors; actives 0.63% (n = 310,000); AID 720579, 2013; calls by dose curve; tested in A549 cells; further: nearly all actives have a fitted effect of over 35% in size
HCV inhibitor = qHTS Assay for Inhibitors of Hepatitis C Virus (HCV); Huh7.5.1 HCVcc-Cre infection, luciferase reporter, 44 h; Potency, µM (series often up to 41.8 µM), for inactives: top-dose activity change, negative = inhibition, most hits filed as inhibitors; actives 3.4% (n = 340,000); active means well fitted inhibition curve with a large enough effect; inconclusive means small, poorly fitted or top-dose-only effect, or another doubt; inactive means no such curve, though single readings can be large or run the other way
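Compounds are dispensed onto cells plated 4 h earlier at 1,000 per well, with HCVcc-Cre virus (about 0.5 moi) added next. Following 44 h of culture, luminescent signal is measured for 15 sec after 15 min with substrate at room temperature.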
VACV Venus inh = qHTS for Stage-Specific Inhibitors of Vaccinia Orthopoxvirus: Venus Reporter Primary qHTS; Vaccinia virus Venus reporter expression, fluorescence; actives 0.46% (n = 330,000); Potency, µM (doses to about 36.5 µM), without a hit: at the highest dose activity change, negative = inhibition, usual class: inhibitors; calls by dose curve; tested in A549 cells; further: nearly all actives have a fitted effect of over 30% in size
* marks the source's active call; other numbers are inactive results; i = inactive; ? = inconclusive; · = no result given; [ ] = remark or other dose. The list is not random: actives were taken first. Their share in the collection is about 4.6%. On the % scale 0 is the no-effect control and ±100 the full control effect; potency means the concentration at half of the fitted maximal effect.

SMILES | Lassa entry inh | MARV entry inh | VACV mCherry inh | HCV inhibitor | VACV Venus inh
CCSc1nnc(NC(=O)C(CC)(C(F)(F)F)C(F)(F)F)s1 | 12.6µM* | ? | · | -23.9% | ?
CC(=O)Nc1ccccc1-c1nc(CNC(=O)c2cccc(-n3cccn3)c2)c(C)o1 | · | · | -10.4% | · | -4.5%
COc1cc(=O)n2c(c1C(=O)N(C)Cc1cscn1)CCN(Cc1ccc3c(c1)OCCO3)CC2 | · | · | -16.7% | · | 0.0%
Cc1nc(-c2ccc(S(=O)(=O)NCc3ccc(OC(C)C)cc3)cc2)co1 | -13.9%[46.1 µM] | · | -3.7% | · | -2.8%
CC(C)c1ccc(NC(=O)c2cc([N+](=O)[O-])ccc2N2CCOCC2)cc1 | · | · | · | -18.5% | ·
CCOC(=O)N1CCC(NS(=O)(=O)c2ccc(NC(C)=O)c(Cl)c2)CC1 | ? | ? | -1.2% | 6.31µM* | -2.5%
COc1ccc(C=CNC(=O)c2ccc(OC)cc2)cc1 | · | 17.8%[14.2 µM] | · | · | ·
CC(C)CN(CCCNC(=O)c1cc(=O)[nH]c2ccc(S(=O)(=O)N3CCCCCC3)cc12)CC(C)C | -18.0%[46.1 µM] | · | -7.7% | · | -5.8%
O=C(NCc1ccco1)c1ccc(COc2ccccc2Cl)cc1 | -19.0% | -2.9% | · | 11.2µM* | ?
Cc1nc(N/N=C\c2ccc3c(c2)OCO3)sc1C | 5.8%[46.1 µM] | 20.9%[46.1 µM] | 15.8µM* | 12.7% | ?
CN(C)c1ccc(NC(=S)NC23CC4CC(CC(C4)C2)C3)cc1 | ? | ? | ? | 3.98µM* | -13.0%
COC(=O)CC=C[C@@H](C)[C@@H](C=NO[C@H](C)c1cn([C@H](CO)Cc2ccccc2)nn1)NS(=O)(=O)c1ccc(C)cc1 | ? | 21.7%[14.2 µM] | · | · | ·
CC(=O)c1ccc2c(c1)C1C(Cl)C(Sc3ccccc3[N+](=O)[O-])CC1C(c1ccccc1)N2 (stereo unspecified) | -17.7% | -17.2% | · | ? | ·
Brc1ccc(N/N=C(/N=Nc2nn[nH]n2)c2ccccc2)cc1 | · | · | ? | 5.62µM* | 12.6µM*
CC(C(=O)NCCc1ccc(Cl)cc1)n1c(=O)c2cccn2c2cccnc21 (stereo unspecified) | · | · | · | 11.2µM* | ·
CN(C)CCCNc1cc(C(C)(C)C)nc2c(-c3ccc(Cl)cc3)cnn12 | ? | ? | i[7.34 µM] | 10µM* | -4.9%[7.34 µM]
Cc1cccc2cc(CN(C(=O)c3ccc(N4CCCCC4)cc3)C3CC3)c(N3CCC(O)CC3)nc12 | · | · | -21.0% | · | -4.7%
COC(=O)CSCc1nc(-c2ccc(C(=O)OC)cc2)oc1C | 7.08µM* | · | 0.7% | · | 1.7%
Cc1ccc(S(=O)(=O)NCC(=O)NCC(=O)N(C)Cc2ccc3ccccc3c2)cc1C | -22.1% | ? | -18.4% | 10µM* | -25.6%
O=C(NCc1ccco1)c1ccc(Cn2c(=O)c3ccccc3n(Cc3ccc(Cl)cc3)c2=O)cc1 | -17.1% | -24.3% | · | 11.2µM* | ·
O=C(COc1ccc(-c2nnc(N3CCCCC3)c3ccccc23)cc1)N1CCCCC1 | ? | ? | -21.2% | 2.5% | ?
Cc1cc(NCCCN2CCOCC2)n2ncc(-c3ccc(Cl)cc3)c2n1 | ? | -20.3% | · | 12.6µM* | ·
CN1Cc2c(N3CCOCC3)nc(SCc3ccccc3)c(C#N)c2CC1(C)C | -2.1% | ? | · | 10µM* | ·
Cc1ccccc1CN(C)Cc1cc(=O)oc2c(C)c(C)ccc12 | 2.82µM* | 3.98µM* | -28.3% | ? | -5.8%
CCC(=O)N[C@@H]1c2ccccc2C2(CCN(Cc3[nH]c4c(Cl)cccc4c3C)CC2)[C@H]1OC | · | · | -7.2% | · | -8.6%
SMILES | Lassa entry inh | MARV entry inh | VACV mCherry inh | HCV inhibitor | VACV Venus inh
CC(C)Oc1ccc(CNC(=O)CCCn2c(=O)c3cccn3c3cccnc32)cc1 | 9.1%[46.1 µM] | · | -16.8% | · | -11.6%
Cc1ccc(-c2n[nH]c(=S)n2/N=C/c2c(C)nn(-c3ccccc3)c2C)cc1 | ? | ? | -10.7% | 0.5% | -8.3%
Cc1c(O)ccc2c(CN3CCN(Cc4ccccc4)CC3)cc(=O)oc12 | · | · | · | -7.0% | ·
Cc1cccc(N2CCN(CC(=O)NCc3ccccc3)CC2)c1C | · | · | · | -18.2% | ·
Cc1sc2ncnc(NCC3COc4ccccc4O3)c2c1C (stereo unspecified) | -29.5% | -26.8% | -8.7% | ? | -23.0%
CCN1CCN(c2cc(N3CCc4ccccc4C3)c(F)cc2[N+](=O)[O-])CC1 | ? | 14.1µM* | -15.3% | 4.47µM* | ?
CCSc1nnc2n(-c3cccc(C)c3)c(=O)c3c4c(sc3n12)CCCC4 | 11.6%[46.1 µM] | 9.3%[46.1 µM] | -20.5% | · | -6.8%
CC(C)CN=c1cc(-c2ccccc2)oc2ccc(Cl)cc12 | ? | 17.8µM* | · | ? | -24.5%
CC(C(=O)Nc1ccc([N+](=O)[O-])cc1)N1CCN(C/C=C/c2ccccc2)CC1 (stereo unspecified) | 7.6% | 12.6µM* | -29.2% | ? | -27.8%
C/C(=N\Nc1nc2ccccc2[nH]1)c1ccc2c(c1)OCO2 | ? | 11.6µM* | ? | ? | ?
C=CCNc1nc(NC2CCN(C)CC2)c2cc(OC)c(OC)cc2n1 | · | · | -23.1% | · | ?
Cc1nc(-n2[nH]c3c(c2=O)CCCC3)[nH]c(=O)c1Cc1ccccc1 | ? | ? | · | 7.08µM* | ·
CCOCCCNC(=O)c1cc(Sc2nnc(C)s2)nc2ccccc12 | 12.4% | 1.4% | -5.9% | 10µM* | -12.2%
CCc1ccccc1NC(=O)CN(C)C(=O)Cn1ncc(Cl)c(Cl)c1=O | ? | ? | ? | 2.82µM* | ?
CC(O)CN=c1cc(-c2ccccc2)oc2ccc(Cl)cc12 (stereo unspecified) | -0.8% | ? | · | -12.4% | -15.2%
CN(C)S(=O)(=O)c1cccc(CSCc2cccc(S(=O)(=O)N(C)C)c2)c1 | ? | ? | -3.5% | 2.24µM* | -8.2%
Cc1ccc(Cl)cc1N1CCN(C(=O)CCS(=O)(=O)c2ccc3c(c2)NC(=O)CO3)CC1 | · | · | · | 11.2µM* | ·
COc1cccc(NCc2cc(=O)oc3cc(C)c(C(C)C)cc23)c1 | · | · | · | 10µM* | ·
CCN(CC)c1ccc(/C=N/c2sc3c(c2C#N)C2CCN3CC2)c(O)c1 | -26.1% | 13.7% | -13.7% | 4.47µM* | 109.1%
Cc1ccc(N2CCN(C(=O)c3c(C)oc4nc(C)nc(N5CCCC5)c34)CC2)c(C)c1 | -7.4%[46.1 µM] | · | -18.8% | · | -26.5%
CCN1CCN(c2cc(N3CCCC3)c([N+](=O)[O-])cc2F)CC1 | 10.9% | 0.8% | ? | ? | -19.7%
O=C(Nc1ccccc1)N1CCCC(c2nc(-c3ccc(F)cc3)no2)C1 (stereo unspecified) | 7.1% | -4.1%[46.1 µM] | -4.3% | ? | -25.5%
Cc1cc(NCCCn2ccnc2)n2ncc(-c3ccc(Cl)cc3)c2n1 | ? | ? | 12.6µM* | 7.08µM* | ?
COc1ccccc1NS(=O)(=O)c1cccc(NC(=O)Nc2cccc(Cl)c2)c1 | 12.6µM* | ? | ? | ? | ?
